In PubChem BioAssay (NCATS):
Values joined by “and” are separate entries in the source; they are usually repeats but may differ in a detail not shown here. Identical values can stand only once. Inconclusive results are not listed. Active and inactive are the calls of the source. Unless noted, calls come from the whole dose curve.

Tests used:
[1] = target: Bile acid receptor (Homo sapiens) (UniProt Q96RI1); assay: qHTS assay for small molecule antagonists of farnesoid X receptor signaling (AID 588526); note: % is set by controls: 0 for no effect and ±100 for the full control effect
Chain of Bile acid receptor (Homo sapiens) (Q96RI1 whole entry, looked up): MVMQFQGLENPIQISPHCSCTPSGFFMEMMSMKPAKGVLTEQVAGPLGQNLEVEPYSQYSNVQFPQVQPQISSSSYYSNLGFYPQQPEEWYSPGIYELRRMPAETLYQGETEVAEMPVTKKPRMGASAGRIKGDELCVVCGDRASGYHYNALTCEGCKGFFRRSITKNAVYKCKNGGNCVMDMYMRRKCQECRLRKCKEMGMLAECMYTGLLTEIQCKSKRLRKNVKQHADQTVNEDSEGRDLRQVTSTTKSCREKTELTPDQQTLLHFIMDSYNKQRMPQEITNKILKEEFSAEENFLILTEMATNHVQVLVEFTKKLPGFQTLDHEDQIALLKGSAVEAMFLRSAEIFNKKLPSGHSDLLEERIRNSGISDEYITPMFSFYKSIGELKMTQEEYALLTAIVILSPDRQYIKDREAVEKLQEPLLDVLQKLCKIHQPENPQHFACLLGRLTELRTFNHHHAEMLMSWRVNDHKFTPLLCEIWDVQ
Outline: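 Concentration-response titrations were fitted to the Hill equation for half-maximal inhibition and maximal response, with data normalised to 50 uM chenodeoxycholic acid and DMSO control wells. Cells: FXR-UAS-bla HEK293T, dialyzed FBS.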

[2] = target: Glucocorticoid receptor (Homo sapiens) (UniProt P04150); assay: qHTS assay for small molecule agonists of glucocorticoid receptor signaling (AID 588532; active = well fitted curve in the direction sought with a large enough effect in the signal ratio, with a control signal flat; the % refers to the signal ratio;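 note: 100% = dexamethasone at 0.1 µM and 0% = DMSO only wells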); details: HeLa MMTV-bla, beta-lactamase ratio, agonist, 18 h; stronger effect = higher value; percent of dexamethasone control, DMSO zero
Chain of Glucocorticoid receptor (Homo sapiens) (P04150 whole entry, looked up): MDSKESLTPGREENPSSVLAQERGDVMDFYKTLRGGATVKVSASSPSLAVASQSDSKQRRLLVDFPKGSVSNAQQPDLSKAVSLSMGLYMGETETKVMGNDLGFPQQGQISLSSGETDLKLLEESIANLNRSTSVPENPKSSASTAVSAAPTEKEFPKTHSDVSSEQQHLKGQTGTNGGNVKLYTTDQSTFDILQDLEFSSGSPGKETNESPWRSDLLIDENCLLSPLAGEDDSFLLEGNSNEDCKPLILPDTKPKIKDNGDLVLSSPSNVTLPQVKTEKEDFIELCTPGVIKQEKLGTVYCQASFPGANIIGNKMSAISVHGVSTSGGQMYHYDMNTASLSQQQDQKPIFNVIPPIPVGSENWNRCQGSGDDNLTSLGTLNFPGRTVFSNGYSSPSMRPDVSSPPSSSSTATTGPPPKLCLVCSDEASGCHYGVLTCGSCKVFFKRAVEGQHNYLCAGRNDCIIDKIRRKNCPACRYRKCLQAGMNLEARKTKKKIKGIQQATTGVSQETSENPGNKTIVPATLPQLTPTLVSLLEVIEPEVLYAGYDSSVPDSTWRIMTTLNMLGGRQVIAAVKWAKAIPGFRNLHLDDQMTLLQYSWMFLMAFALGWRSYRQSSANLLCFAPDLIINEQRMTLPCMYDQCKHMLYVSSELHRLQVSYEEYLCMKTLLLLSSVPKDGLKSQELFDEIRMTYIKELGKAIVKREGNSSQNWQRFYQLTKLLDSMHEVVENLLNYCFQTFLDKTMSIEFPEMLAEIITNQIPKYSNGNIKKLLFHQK
Outline: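 Titration series, up to 92 uM, applied to GRE-bla HeLa cells for 18 h at 37 C. Detection by CCF4 FRET substrate after 2 h at RT.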

[3] = target: Glucocorticoid receptor (Homo sapiens) (UniProt P04150); assay: qHTS assay for small molecule antagonists of glucocorticoid receptor signaling (AID 588533; active = well fitted inhibition curve with a large enough effect in the signal ratio, with a control signal flat, not every such curve was filed as active; the % refers to the signal ratio;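 note: cells stimulated with 2 nM dexamethasone as agonist; % is set by controls: 0 for no effect and ±100 for the full control effect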)
Outline: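 Antagonist-mode qHTS: compound titrations added to GRE-bla HeLa cells, then dexamethasone 2 nM final; 18 h, 37 C. CCF4 FRET fluorescence normalized to dexamethasone and DMSO; IC50 from Hill fit.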

[4] = qHTS assay for small molecule antagonists of peroxisome proliferator-activated receptor delta signaling (AID 588535; active = well fitted inhibition curve with a large enough effect in the signal ratio, with a control signal flat, not every such curve was filed as active; the % refers to the signal ratio;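 for max response: cells co-treated with a PPAR-delta agonist as stimulator during compound exposure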); details: HEK293T PPARd-UAS-bla, beta-lactamase FRET ratio, 18 h; 460 nm channel
Outline: (§1)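 Compounds tested in titration on PPAR-delta-UAS-bla HEK293T cells grown in charcoal/dextran-stripped serum (2%); beta-lactamase activity read via CCF4 emission at 460 and 530 nm.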

[5] = target: Peroxisome proliferator-activated receptor delta (Homo sapiens) (UniProt Q03181); assay: as above
Chain of Peroxisome proliferator-activated receptor delta (Homo sapiens) (Q03181 whole entry, looked up): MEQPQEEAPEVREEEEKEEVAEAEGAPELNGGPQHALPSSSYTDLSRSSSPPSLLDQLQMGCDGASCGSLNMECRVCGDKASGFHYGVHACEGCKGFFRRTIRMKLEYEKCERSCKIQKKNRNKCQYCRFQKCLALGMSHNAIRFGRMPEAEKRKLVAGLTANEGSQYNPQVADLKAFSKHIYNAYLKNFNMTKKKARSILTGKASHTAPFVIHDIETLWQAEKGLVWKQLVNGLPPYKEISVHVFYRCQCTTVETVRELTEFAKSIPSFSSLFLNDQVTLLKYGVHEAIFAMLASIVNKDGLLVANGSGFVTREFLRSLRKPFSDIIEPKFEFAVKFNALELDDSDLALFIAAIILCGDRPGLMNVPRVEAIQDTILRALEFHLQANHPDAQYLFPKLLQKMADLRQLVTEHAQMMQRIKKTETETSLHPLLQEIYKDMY
Outline: as §1

[6] = target: Peroxisome proliferator-activated receptor gamma (Homo sapiens) (UniProt P37231); assay: qHTS assay for small molecule antagonists of peroxisome proliferator-activated receptor gamma signaling (AID 588537; active = well fitted inhibition curve with a large enough effect in the signal ratio, with a control signal flat, not every such curve was filed as active; the % refers to the signal ratio;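 note: reporter cells co-stimulated with 50 nM rosiglitazone agonist during compound treatment; % of control where 0% means no effect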)
Chain of Peroxisome proliferator-activated receptor gamma (Homo sapiens) (P37231 whole entry, looked up): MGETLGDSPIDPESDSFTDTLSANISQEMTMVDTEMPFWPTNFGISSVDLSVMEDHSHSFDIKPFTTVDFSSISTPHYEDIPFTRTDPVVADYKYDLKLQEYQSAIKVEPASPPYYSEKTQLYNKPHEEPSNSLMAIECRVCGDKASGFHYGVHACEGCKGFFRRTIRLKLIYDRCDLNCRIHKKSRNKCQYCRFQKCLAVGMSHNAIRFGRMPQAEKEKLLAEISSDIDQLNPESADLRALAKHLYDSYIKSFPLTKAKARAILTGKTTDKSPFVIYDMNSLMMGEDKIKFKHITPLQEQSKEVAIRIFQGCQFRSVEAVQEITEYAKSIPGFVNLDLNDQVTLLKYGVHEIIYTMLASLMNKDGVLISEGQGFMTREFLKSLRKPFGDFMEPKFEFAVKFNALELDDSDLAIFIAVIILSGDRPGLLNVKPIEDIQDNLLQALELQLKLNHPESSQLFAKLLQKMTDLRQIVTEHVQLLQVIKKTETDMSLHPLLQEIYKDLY
Outline: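 HEK293 cells, PPAR-gamma-UAS-bla, 3000/well. Pre-incubation 6-6.5 h, 37 C. Compound titration with rosiglitazone 50 nM final, 16 h. CCF4 dye, 2 h RT, dual-emission fluorescence.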

[7] = target: Vitamin D3 receptor (Homo sapiens) (UniProt P11473); assay: qHTS assay for small molecule antagonists of vitamin D receptor signaling (AID 588541);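 note: receptor activated by calcitriol during compound treatment; series mostly up to about 77 µM; % is set by controls: 0 for no effect and ±100 for the full control effect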
Chain of Vitamin D3 receptor (Homo sapiens) (P11473 whole entry, looked up): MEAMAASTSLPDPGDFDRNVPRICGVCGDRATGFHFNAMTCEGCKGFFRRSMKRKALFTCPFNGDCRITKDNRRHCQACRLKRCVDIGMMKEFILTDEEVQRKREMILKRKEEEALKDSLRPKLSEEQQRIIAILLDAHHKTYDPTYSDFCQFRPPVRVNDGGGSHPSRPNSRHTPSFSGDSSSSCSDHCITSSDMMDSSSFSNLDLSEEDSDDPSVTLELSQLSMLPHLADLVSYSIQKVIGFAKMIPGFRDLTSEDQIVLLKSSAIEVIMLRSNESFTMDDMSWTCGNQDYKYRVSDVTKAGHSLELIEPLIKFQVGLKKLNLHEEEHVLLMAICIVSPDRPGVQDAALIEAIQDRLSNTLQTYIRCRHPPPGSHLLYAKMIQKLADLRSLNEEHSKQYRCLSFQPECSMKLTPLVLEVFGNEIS
Outline: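 VDR-UAS-bla HEK293T cells (2000/well, 2% charcoal-stripped FBS) were treated with titrated compounds plus 1-alpha,25-dihydroxyvitamin D3 (50 nM or 3 nM final) for 16 h at 37 C. CCF4 beta-lactamase fluorescence was read; Hill fits gave IC50.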

[8] = qHTS assay for small molecule agonists of retinoid X receptor alpha signaling (AID 588544); details: HEK293T RXRa-UAS-bla, beta-lactamase reporter, 18 h; 530 nm emission;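 for activation: 0% = DMSO basal wells and 100% = reference agonist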
[9] = target: Retinoic acid receptor RXR-alpha (Homo sapiens) (UniProt P19793); assay: as above
Chain of Retinoic acid receptor RXR-alpha (Homo sapiens) (P19793 whole entry, looked up): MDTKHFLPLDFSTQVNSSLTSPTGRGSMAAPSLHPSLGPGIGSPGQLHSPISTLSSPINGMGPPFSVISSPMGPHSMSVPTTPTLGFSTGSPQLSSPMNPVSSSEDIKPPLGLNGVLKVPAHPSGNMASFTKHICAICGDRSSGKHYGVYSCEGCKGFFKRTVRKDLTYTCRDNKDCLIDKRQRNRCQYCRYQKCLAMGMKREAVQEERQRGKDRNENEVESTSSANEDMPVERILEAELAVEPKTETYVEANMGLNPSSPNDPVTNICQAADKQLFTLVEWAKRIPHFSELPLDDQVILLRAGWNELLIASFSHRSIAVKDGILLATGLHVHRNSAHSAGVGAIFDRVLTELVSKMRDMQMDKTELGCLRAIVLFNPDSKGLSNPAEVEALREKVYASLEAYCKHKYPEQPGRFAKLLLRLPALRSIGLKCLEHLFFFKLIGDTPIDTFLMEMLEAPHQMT

[10] = qHTS assay for small molecule antagonists of retinoid X receptor alpha signaling (AID 588546; active = well fitted inhibition curve with a large enough effect in the signal ratio, with a control signal flat, not every such curve was filed as active; the % refers to the signal ratio;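 note: cells stimulated with 9-cis-retinoic acid as agonist; % is set by controls: 0 for no effect and ±100 for the full control effect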); details: HEK293T RXRa-UAS-bla, beta-lactamase ratio, antagonist mode; measured here: W530 green channel, cytotoxicity proxy
Outline: (§2)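 Beta-lactamase reporter inhibition, read as CCF4 fluorescence ratio (ex 405, em 460/530 nm) after 2 h at RT. HEK293T UAS-bla cells, 2500/well, were stimulated with 9-cis-RA at 500 or 100 nM final alongside test compound for 18 h at 37 C.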

[11] = target: Retinoic acid receptor RXR-alpha (Homo sapiens) (UniProt P19793); assay: as above; details: HEK293T RXRa-UAS-bla, beta-lactamase ratio, antagonist mode
Outline: as §2

[12] = target: Thyroid hormone receptor beta (Homo sapiens) (UniProt P10828); assay: qHTS assay for small molecule antagonists of thyroid hormone receptor beta signaling (AID 588547; active = well fitted inhibition curve with a large enough effect in the signal ratio, with a control signal flat, not every such curve was filed as active; the % refers to the signal ratio); details: TR-UAS-bla HEK293, beta-lactamase ratio, antagonist mode, 18 h
Chain of Thyroid hormone receptor beta (Homo sapiens) (P10828 whole entry, looked up): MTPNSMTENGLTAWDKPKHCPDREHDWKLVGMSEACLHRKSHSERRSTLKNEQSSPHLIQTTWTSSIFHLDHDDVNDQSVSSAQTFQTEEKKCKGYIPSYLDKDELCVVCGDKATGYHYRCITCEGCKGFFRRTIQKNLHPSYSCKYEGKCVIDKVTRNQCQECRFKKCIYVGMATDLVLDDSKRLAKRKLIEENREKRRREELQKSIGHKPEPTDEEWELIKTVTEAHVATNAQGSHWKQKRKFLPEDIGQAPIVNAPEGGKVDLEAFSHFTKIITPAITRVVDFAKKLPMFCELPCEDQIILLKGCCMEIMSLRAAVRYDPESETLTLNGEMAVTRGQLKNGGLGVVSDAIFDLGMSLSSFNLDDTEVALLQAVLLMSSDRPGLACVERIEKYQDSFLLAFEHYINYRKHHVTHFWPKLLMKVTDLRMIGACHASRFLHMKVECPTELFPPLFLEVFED
Outline: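 TR-UAS-bla GripTite HEK293 cells in 2% charcoal/dextran FBS medium were preincubated 4 h at 37 C, given compound (0.59 nM to 92 uM) plus 0.4 nM T3 (final) for 18 h, then CCF4 for 2 h at RT; Hill fit gave IC50.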

[13] = qHTS assay for small molecule agonists of the antioxidant response element (ARE) signaling pathway (AID 651741; active = well fitted activation curve with a large enough effect in the signal ratio; the % refers to the signal ratio; note: % of control where 0% means no effect)
Outline: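 Beta-lactamase reporter expression driven by the antioxidant response element in HepG2 cells was detected by fluorescence with LiveBLAzer B/G FRET substrate (2 h, room temperature) following 16 h compound treatment at 37 C.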

[14] = qHTS assay for small molecule activators of the p53 signaling pathway (AID 651743; active = well fitted activation curve with a large enough effect in the signal ratio, not every such curve was filed as active; the % refers to the signal ratio; note: series mostly up to about 92 µM; % of control where 0% means no effect); details: HCT-116 p53RE-bla, beta-lactamase FRET ratio, 16 h; stronger effect = higher value
Outline: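 Here HCT-116 cells with an integrated p53-responsive beta-lactamase gene were incubated with compounds (16 hours, 37 C) after a 5-hour plating period; beta-lactamase activity was detected as fluorescence intensity via B/G FRET substrate.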

[15] = qHTS assay for small molecule activators of the nuclear factor-kappa B (NF-kB) signaling pathway (AID 651749; active = well fitted activation curve with a large enough effect in the signal ratio; the % refers to the signal ratio; note: series mostly up to about 77 µM; % of control where 0% means no effect); details: NF-kB-bla ME-180 cells, beta-lactamase FRET ratio, 16 h; stronger effect = higher value
Outline: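 Beta-lactamase reporter expression, controlled by NF-kB response elements in ME-180 cells, was quantified fluorometrically via FRET disruption; cells at 2,000/well had been incubated with 23 nL test compound for 16 hr.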

[16] = target: Peroxisome proliferator-activated receptor gamma (Homo sapiens) (UniProt P37231); assay: qHTS assay for small molecule agonists of peroxisome proliferator-activated receptor gamma signaling (AID 588536; active = well fitted curve in the direction sought with a large enough effect in the signal ratio, with a control signal flat, not every such curve was filed as active; the % refers to the signal ratio;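 note: 0% = DMSO basal wells and 100% = rosiglitazone at 2 µM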)
Outline: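 This is an agonist-mode beta-lactamase reporter assay in HEK293 PPAR-gamma-UAS-bla cells with 1% charcoal/dextran FBS. Compound titrations ran 16 h at 37 C before CCF4 detection. EC50 and efficacy are Hill fits scaled to 2 uM rosiglitazone (100%) and DMSO basal.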

[17] = target: Vitamin D3 receptor (Homo sapiens) (UniProt P11473); assay: qHTS assay for small molecule agonists of vitamin D receptor signaling (AID 588543);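 note: 0% = DMSO basal and 100% = reference agonist control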
Outline: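 Agonist-mode beta-lactamase reporter: HEK293T VDR-UAS-bla cells in charcoal-stripped 2% FBS, compound series 16 h 37 C, CCF4 2 h RT. EC50 from Hill fit, scaled against DMSO and 50 nM calcitriol control.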

[18] = target: Thyroid hormone receptor beta (Homo sapiens) (UniProt P10828); assay: qHTS assay for small molecule agonists of thyroid hormone receptor beta signaling (AID 588545);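 note: 0% = DMSO only and 100% = 10 nM T3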
Outline: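 Efficacy and EC50 values derive from Hill fits of qHTS titration data, normalized to 10 nM T3 and DMSO-only wells. HEK 293 reporter cells were stimulated for 18 hrs at 37 C, with beta-lactamase activity measured by CCF4 fluorescence.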

[19] = target: Voltage-gated inwardly rectifying potassium channel KCNH2 (Homo sapiens) (UniProt Q12809); assay: qHTS Assay for Small Molecule Inhibitors of the Human hERG Channel Activity (AID 588834; active = well fitted inhibition curve with a large enough effect;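 note: top concentration of the series differs between compounds; % is set by controls: 0 for no effect and ±100 for the full control effect; lower thallium flux fluorescence means stronger hERG block; nearly all actives have a fitted effect of over 50% in size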)
Chain of Voltage-gated inwardly rectifying potassium channel KCNH2 (Homo sapiens) (Q12809 whole entry, looked up): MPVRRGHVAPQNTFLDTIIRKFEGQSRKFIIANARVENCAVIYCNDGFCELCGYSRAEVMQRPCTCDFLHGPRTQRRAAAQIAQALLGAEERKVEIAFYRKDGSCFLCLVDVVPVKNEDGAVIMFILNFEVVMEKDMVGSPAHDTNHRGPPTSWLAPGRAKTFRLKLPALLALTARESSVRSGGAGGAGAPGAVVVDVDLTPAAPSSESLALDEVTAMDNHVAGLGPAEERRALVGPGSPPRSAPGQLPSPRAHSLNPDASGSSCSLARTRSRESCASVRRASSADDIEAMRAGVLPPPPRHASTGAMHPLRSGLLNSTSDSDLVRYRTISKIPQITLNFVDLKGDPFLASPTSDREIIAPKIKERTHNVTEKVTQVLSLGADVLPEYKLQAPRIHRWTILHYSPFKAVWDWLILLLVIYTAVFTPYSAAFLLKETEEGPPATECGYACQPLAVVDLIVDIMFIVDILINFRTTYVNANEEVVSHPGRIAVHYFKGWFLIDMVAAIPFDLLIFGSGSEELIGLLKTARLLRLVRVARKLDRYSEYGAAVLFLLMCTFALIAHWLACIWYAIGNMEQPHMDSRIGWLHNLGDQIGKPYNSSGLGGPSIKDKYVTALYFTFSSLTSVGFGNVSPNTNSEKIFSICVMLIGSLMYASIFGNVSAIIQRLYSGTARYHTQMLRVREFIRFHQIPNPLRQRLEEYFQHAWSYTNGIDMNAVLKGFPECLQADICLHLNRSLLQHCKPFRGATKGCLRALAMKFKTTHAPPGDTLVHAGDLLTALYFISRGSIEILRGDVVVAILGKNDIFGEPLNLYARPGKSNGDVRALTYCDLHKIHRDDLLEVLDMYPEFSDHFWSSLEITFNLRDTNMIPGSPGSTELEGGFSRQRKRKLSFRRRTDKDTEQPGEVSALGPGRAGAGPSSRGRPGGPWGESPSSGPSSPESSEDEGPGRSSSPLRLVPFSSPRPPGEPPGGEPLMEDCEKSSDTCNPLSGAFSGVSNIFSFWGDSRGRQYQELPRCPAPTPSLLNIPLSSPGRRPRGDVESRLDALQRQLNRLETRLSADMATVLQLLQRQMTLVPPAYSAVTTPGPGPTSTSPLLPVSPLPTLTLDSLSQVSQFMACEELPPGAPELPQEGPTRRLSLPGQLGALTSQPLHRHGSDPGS
Outline: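 hERG block measured as reduced thallium-dye (FluxOR) fluorescence after stimulation buffer addition, read over 2 min. Cells were hERG-BacMam-transduced U2OS exposed to compound ~10 min […]; concentration-response fitted with Hill equation for AC50.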

C/C=C1\CC2C=CC1C2 (stereo not given)
-9.1%: max response [8]
-0.443%: max response [4]
inactive: outcome [1] | activation [2] 1.02% | outcome [3] | Potency [5] | outcome [6] | outcome [7] | outcome [9] | max response [11] 6.71% | activity change % (negative = inhibition) [12] 2.19% | Potency [13] | activation [14] 0.178% | activation [15] -0.076%
-2.6%: max response [10]

C=Cc1ccccc1C=C
-7.36%: max response [8]
-7.99%: max response [4]
inactive: outcome [1] | activation [2] 2.03% | outcome [3] | Potency [5] | outcome [16] | outcome [7] | outcome [17] | outcome [9] | outcome [18] | max response [11] -4.16% | activity change % (negative = inhibition) [12] -4.38% | activation [14] -1.45%
-3.83%: max response [10]

Cc1ccc(S(=O)(=O)NC2CCCCC2)cc1
-7.45%: max response [10]
inactive: outcome [1] | activation [2] -3.36% | outcome [3] | Potency [5] | outcome [16] | outcome [9] | outcome [18] | max response [11] 11.2% | activity change % (negative = inhibition) [12] -0.348% | Potency [19] | Potency [13] | activation [14] -2.24% | activation [15] -0.807%
-12.2%: max response [8]
42.4%: max response [4]

COC(=O)CCC(=O)OC
-38.8%: max response [4]
1.7%: max response [10]
inactive: outcome [1] | activation [2] -3.79% | outcome [3] | outcome [16] | outcome [6] | outcome [7] | outcome [17] | outcome [9] | outcome [18] | max response [11] 6.03% | activity change % (negative = inhibition) [12] 1.67% | Potency [19] | Potency [13] | activation [14] -2.9% | activation [15] 0.407%
-2.46%: max response [8]

CCCCC(C=O)CC (stereo not given)
4.08%: max response [8]
2.69%: max response [10]
inactive: outcome [1] | activation [2] -0.985% | outcome [3] | Potency [5] | outcome [16] | outcome [7] | outcome [17] | outcome [9] | outcome [18] | max response [11] 7.22% | activity change % (negative = inhibition) [12] 14.6% | Potency [19] | Potency [13] | activation [15] -0.855%
-2.18%: max response [4]

CC=O
-2.19%: max response [10]
inactive: outcome [1] | activation [2] -2.95% | outcome [3] | Potency [5] | outcome [16] | outcome [7] | outcome [17] | outcome [9] | outcome [18] | max response [11] -0.48% | Potency [19] | Potency [13] | activation [14] 0.53% | activation [15] 9.05%
23.9%: max response [4]
-8.77%: max response [8]

CCCCC(CC)COC(=O)CCCCC(=O)OCC(CC)CCCC (stereo not given)
-3.16% and -14.9%: max response [10]
inactive: outcome [1] | activation [2] 0.342% and 3.17% | outcome [3] | Potency [5] | outcome [16] | outcome [7] | outcome [17] | outcome [9] | outcome [18] | max response [11] 12% and 4.32% | Potency [13] | activation [14] -0.514% and -0.3% | activation [15] 0.278% and -0.188%
-13% and -12.5%: max response [8]
-4.31% and 35.2%: max response [4]

CCCCCCCCCCCCC1CO1 (stereo not given)
-5.24%: max response [8]
inactive: outcome [1] | activation [2] 0.241% | outcome [3] | Potency [5] | outcome [16] | outcome [6] | outcome [9] | outcome [18] | max response [11] 7.51% | activity change % (negative = inhibition) [12] -0.964% | Potency [19] | activation [15] 0.702%
-13.1%: max response [4]
-6.03%: max response [10]

NC(=O)/N=N/C(N)=O
-9.97%: max response [10]
-17.5%: max response [8]
inactive: outcome [1] | activation [2] 7.65% | outcome [3] | Potency [5] | outcome [16] | outcome [7] | outcome [9] | outcome [18] | max response [11] -2.12% | Potency [19] | activation [14] -0.505% | activation [15] 2.36%
-25.3%: max response [4]

Cc1cc(C)c(N)cc1C
inactive: outcome [1] | activation [2] 5.44% | outcome [3] | Potency [5] | outcome [16] | outcome [7] | outcome [17] | outcome [9] | outcome [18] | max response [11] 16.4% | activity change % (negative = inhibition) [12] -8.09% | Potency [19] | Potency [13] | activation [15] -0.054%
3.08%: max response [10]
-11.9%: max response [8]
2.74%: max response [4]

CCC(C)O (stereo not given)
2.22%: max response [10]
inactive: outcome [1] | activation [2] 0.0998% | outcome [3] | Potency [5] | outcome [7] | outcome [17] | outcome [9] | outcome [18] | max response [11] 4.59% | activity change % (negative = inhibition) [12] -7.82% | Potency [19] | Potency [13] | activation [14] -1.8%
-20.4%: max response [8]
-23.2%: max response [4]

Cc1ccccc1C(N)=O
-6.32%: max response [8]
16.7%: max response [4]
9.22%: max response [10]
inactive: outcome [1] | activation [2] -0.107% | outcome [3] | Potency [5] | outcome [16] | outcome [6] | outcome [9] | outcome [18] | max response [11] 7.98% | activity change % (negative = inhibition) [12] -3.78% | activation [14] 1.09% | activation [15] 1.42%

C=C(C)C(=O)OC
-17.1%: max response [8]
-44.8%: max response [4]
inactive: outcome [1] | activation [2] -3.9% | outcome [3] | Potency [5] | outcome [16] | outcome [6] | outcome [9] | outcome [18] | max response [11] -3.12% | activity change % (negative = inhibition) [12] -1.4% | Potency [19] | Potency [13] | activation [14] -0.845% | activation [15] -2.84%
-11.6%: max response [10]

C=CC(=O)OCCCC
inactive: outcome [1] | activation [2] 6.23% | outcome [3] | Potency [5] | outcome [7] | outcome [17] | outcome [9] | outcome [18] | max response [11] -2.2% | activity change % (negative = inhibition) [12] 1.99% | Potency [19] | Potency [13] | activation [14] -0.944%
3.81%: max response [10]
-9.05%: max response [8]
-13.6%: max response [4]
